Results filed as inconclusive are left out. Entries that show only a call come without a potency. Activity calls are given as the source filed them. The call rests on the fitted dose curve; in most records, active means well fitted cell-killing curve with a large enough effect; inconclusive means small, poorly fitted or top-dose-only effect, or effect the other way; inactive means no such curve, though single readings can be large or run the other way.
assay: Quantitative High-Throughput drug screen in 47 multiple myeloma cell lines against the NCATS MIPE library collection: MM1R_ATCC cell viability assay (AID 1918981); details: MM1R multiple myeloma cells, CellTiter-Glo viability, 48 h; series mostly up to 45.8 µM; further: nearly all actives have a fitted effect of over 35% in size
Outline: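 ATP-based CellTiter-Glo luminescence after 48 h drug exposure (37 °C, 5% CO2) of 500 myeloma cells per well. DMSO-only wells set 100% viability, media-only wells 0%; MIPE 4.0 library added by pin tool.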
Potency means the concentration at half of the fitted maximal effect.

SMILES | Potency
Nc1cccc2c1C(=O)N(C1CCC(=O)NC1=O)C2=O (configuration not stated) | 2.09 µM (active)
CC(C)[C@H](CO)Nc1nc(Nc2cccc(Cl)c2)c2ncn(C(C)C)c2n1 | 18.7 µM (active)
N#Cc1cc(NC(=O)Nc2nnc(-c3ccncc3)s2)ccc1-c1cn[nH]c1 | inactive
COc1cc(OC)c(NC(=O)Nc2cc(C)on2)cc1Cl | inactive
COC(=O)[C@@H]1[C@H]2C[C@@H]3c4[nH]c5ccccc5c4CCN3C[C@@H]2CC[C@@H]1O | inactive
C[N+](C)([O-])CCNc1ccc(NCC[N+](C)(C)[O-])c2c1C(=O)c1c(O)ccc(O)c1C2=O | 18.7 µM (active)
O=C1c2c(O)cccc2[C@@H]([C@@H]2O[C@H](CO)[C@@H](O)[C@H](O)[C@H]2O)c2cc(CO)cc(O)c21 | inactive
C[C@@H]1C(=O)O[C@H]2CC34[C@H]5C[C@@H](C(C)(C)C)C36[C@H](OC(=O)[C@@H]6O)O[C@@]4(C(=O)O5)[C@]21O (some centres not stated) | inactive
CC(C)n1cnc2c(NCCc3ccc(O)cc3)nc(-c3csc4ccccc34)nc21 | 7.43 µM (active)
CCCNC(=O)[C@H]1O[C@H]1C(=O)N[C@H](C(=O)N1CCC[C@@H]1C(=O)OC)C(C)CC (some centres not stated) | 2.35 µM (active)
CC(=O)O[C@H]1C[C@@H]2CC[C@H]3[C@H]4C[C@H]([N+]5(C)CCCCC5)[C@@H](OC(C)=O)[C@@]4(C)CC[C@@H]3[C@@]2(C)C[C@H]1[N+]1(C)CCCCC1 | inactive
COc1cc(C(C)C)c(Oc2cnc(NC(CO)CO)nc2N)cc1I | 2.64 µM (active)
CCN(CC)CCCCNc1ncc2c(n1)N(C)C(=O)N(c1c(Cl)c(OC)cc(OC)c1Cl)C2 | 16.6 µM (active)
O=S(=O)(O)CCSSCCS(=O)(=O)O | inactive
COc1cc(CCc2cc(NC(=O)c3ccc(N4C[C@@H](C)N[C@@H](C)C4)cc3)n[nH]2)cc(OC)c1 | 26.4 µM (active)
NC(=O)c1ncn([C@@H]2O[C@H](CO)[C@@H](O)[C@@H]2O)c1O | inactive

SMILES | Potency
CC(O)(C#Cc1ccc2c(c1)N(c1nc(N)ncc1Cl)CC2)c1nccs1 (configuration not stated) | 18.7 µM (active)
c1coc(CNc2ncnc3nc[nH]c23)c1 | inactive
O=C(CN1C(=O)C2(CCCC2)NC[C@H]1c1cc(F)cc(F)c1)Nc1ccc2c(c1)C[C@@]1(C2)C(=O)Nc2ncccc21 | inactive
CC(=O)N1CCN(c2ccc(OCc3nn(C)c(C)c3-c3cccc4c(CCCOc5cccc6ccccc56)c(C(=O)O)n(Cc5cccnc5)c34)cc2)CC1 | 1.05 µM (active)
CC(=O)N[C@H]1[C@@H]([C@H](O)[C@H](O)CO)OC(C(=O)O)=C[C@@H]1N=C(N)N | inactive
CN(C)CC(=O)N1CCC(c2ccc(NC(=O)c3ncc(C#N)[nH]3)c(C3=CCCCC3)c2)CC1 | 8.33 µM (active)
CNC(=O)c1cccc(-c2ccc3c(N4CCOC[C@H]4C)nc(N4CCOC[C@H]4C)nc3n2)c1 | 0.0662 µM (active)
CC[C@H]1OC(=O)[C@H](C)[C@@H](O[C@H]2C[C@@](C)(OC)[C@@H](O)[C@H](C)O2)[C@H](C)[C@@H](O[C@@H]2O[C@H](C)C[C@H](N(C)C)[C@@H]2O)[C@](C)(OC)C[C@@H](C)C(=O)[C@H](C)[C@@H](O)[C@]1(C)O | inactive
COc1cc(C[C@@H](CO)[C@H](CO)Cc2ccc(O)c(OC)c2)ccc1O | 1.32 µM (active)
COC(=O)[C@@H]1CC2=CC(=O)CC[C@]2(C)[C@@]23O[C@@H]2C[C@@]2(C)[C@H](CC[C@@]24CCC(=O)O4)[C@@H]13 | inactive
C[C@@H](NCc1cc2ccccc2[nH]1)c1cccc2ccccc12 | inactive
CC1=C(C(=O)Nc2cc3cn[nH]c3cc2F)C(c2ccc(Cl)cc2F)N=C(c2ccnc(Cl)c2)N1 (configuration not stated) | 18.7 µM (active)
C=C1C(=CC=C2CCC[C@]3(C)[C@@H]([C@H](C)CCCC(C)(C)O)CC[C@@H]23)C[C@@H](O)C[C@@H]1O | 18.7 µM (active)
COC1=C(OC)C(=O)C(CC=C(C)CCC=C(C)CCC=C(C)CCC=C(C)CCC=C(C)CCC=C(C)CCC=C(C)CCC=C(C)CCC=C(C)CCC=C(C)C)=C(C)C1=O | inactive
C[C@H]1COc2c(N3CCN(C)CC3)c(F)cc3c(=O)c(C(=O)O)cn1c23 | inactive
CC(=O)O[C@H]1C[C@@H]2CC[C@H]3[C@H]4C[C@H]([N+]5(C)CCCCC5)[C@@H](OC(C)=O)[C@@]4(C)CC[C@@H]3[C@@]2(C)C[C@H]1N1CCCCC1 | inactive

From PubChem BioAssay (NCATS)
